Bcl-xL primary: inhibitors of human Bcl-xL; 320,000 compounds, 0.7% hits; GST-Bcl-xL / FITC-Bim BH3 peptide fluorescence polarization; inhibition, % at 10.9 µM;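 active means inhibition above the mean of all tested compounds plus 3 SD, cutoff set per campaign, cut at about 30% in these data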;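 further: 0% = DMSO wells and 100% = unlabeled Bim-BH3 peptide competitor; inhibitors lower millipolarization by displacing the labeled peptide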
eLon inh: inhibits E. coli Lon protease; AID 602123; purified E. coli Lon protease, fluorescence polarization; 360,000 compounds, 0.42% hits; P0A9M0; inhibition, % at 7.94 µM; in the data active means inhibition above about 13%, passing the limit was not always enough;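 further: 0% = enzyme with probe and DMSO and 100% = no enzyme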
EBV gp42 inh: EBV gp42 inhibition. Q1HVG2. AID 1085. Fluorescence polarization binding assay, mP read-out. 220,000 compounds, 0.42% hits. inhibition, % (tested at 21.74 µM); in the data active means inhibition above about 50%
MEX-5 binding: C. elegans MEX-5 TCR-2 RNA binding activity; 300,000 compounds, 0.38% hits; MEX-5/FITC-TCR2 RNA binding, fluorescence polarization; active compounds read low; activity score (negative = inhibition of binding), % at 10 µM;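 active means inhibition past about -25% in most replicates, and total fluorescence under double the plate's negative control median, limit read from the data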;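 further: 0% = DMSO and -100% = 5 µM competing unlabeled TCR2 RNA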
Target sequence (Q9XUB2 whole entry, looked up): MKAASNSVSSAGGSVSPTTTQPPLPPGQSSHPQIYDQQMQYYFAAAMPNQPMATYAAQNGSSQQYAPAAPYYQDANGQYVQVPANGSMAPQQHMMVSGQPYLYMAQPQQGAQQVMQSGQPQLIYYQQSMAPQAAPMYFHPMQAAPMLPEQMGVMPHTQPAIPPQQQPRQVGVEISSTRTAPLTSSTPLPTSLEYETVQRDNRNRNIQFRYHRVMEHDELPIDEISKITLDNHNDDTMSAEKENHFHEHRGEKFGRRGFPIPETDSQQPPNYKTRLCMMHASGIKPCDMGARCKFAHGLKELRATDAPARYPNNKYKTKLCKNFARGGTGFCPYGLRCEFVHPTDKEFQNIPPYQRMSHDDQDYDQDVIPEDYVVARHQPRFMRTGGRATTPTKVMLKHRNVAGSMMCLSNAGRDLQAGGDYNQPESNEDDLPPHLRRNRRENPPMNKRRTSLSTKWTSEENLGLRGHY
MCL1-BIM inh: disrupts human MCL1 binding to BIM-BH3 peptide; 320,000 compounds, 0.68% hits; GST-MCL1 / FITC-Bim-BH3 fluorescence polarization; Q07820; inhibition, % at 10.9 µM;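 active means inhibition above the mean inhibition of all tested compounds plus 3 SD, set per campaign, cut at about 40% in these data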;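 further: 0% = DMSO wells and 100% = unlabeled Bim-BH3 peptide control; higher means more loss of mP so more displacement of Bim peptide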
GLD-1 RNA inh: GLD-1-TGE RNA interaction inhibition (C. elegans); inhibition, % at 5.96 µM; 320,000 compounds, 0.44% hits; purified GLD-1 + fluorescein TGE RNA, fluorescence polarization;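 active means percent inhibition above a per-plate cutoff, the plate mean of test compounds plus 3 SD, cut at about 30% in these data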;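 further: 0% = DMSO wells with GLD-1 and probe and 100% = wells lacking GLD-1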
GLD1 RNA confirm: GLD-1 TGE RNA interaction inhibition, confirmation; shares compounds with GLD-1 RNA inh; GLD-1/FL-TGE RNA fluorescence polarization, biochemical; inhibition, % at 5.96 µM; 550 compounds, 10% hits;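 active means average inhibition across triplicates above the hit cutoff set in the primary screen, cut at about 32% in these data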;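 further: 0% = GLD-1 with RNA probe and DMSO and 100% = wells lacking GLD-1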
* = called active by the depositor; ? = inconclusive; nt = no result given. Rows were chosen to be rich in hits. Some 1.5% of all compounds tested hit in one or more screens of this group.

SMILES | Bcl-xL primary | eLon inh | EBV gp42 inh | MEX-5 binding | MCL1-BIM inh | GLD-1 RNA inh | GLD1 RNA confirm
Cc1cc2cc(CNC(=O)COc3ccccc3)ccc2n1C | 17 | 23 | -9 | 0 | 17 | 21 | nt
C=CCc1cccc(C=Nc2c[nH]c(=O)[nH]c2=O)c1O | 3 | 4 | nt | 0 | 3 | 7 | nt
CCCC(c1nnnn1Cc1ccc(OC)cc1)N1CCN(C(=O)c2ccco2)CC1 (stereo unspecified) | 5 | 5 | nt | -1 | 5 | 2 | nt
O=C(COC(=O)/C=C/c1cccc(Cl)c1)Nc1c(F)cccc1F | nt | -7 | nt | nt | nt | 3 | nt
C=CCN(C(=O)CNS(=O)(=O)c1ccccc1)C(C(=O)NCCOC)c1cccnc1 (stereo unspecified) | 5 | -1 | nt | 0 | 2 | 2 | nt
CCN(C)C1CN(Cc2cn(Cc3cccc(Cl)c3)nn2)S(=O)(=O)C1 (stereo unspecified) | nt | -1 | nt | nt | nt | nt | nt
Cc1ccc(NC(=O)CN2C(=O)N/C(=C/c3ccc(C)o3)C2=O)cc1 | 20 | 7 | -46 | -6 | 31 | 38* | -70
CCOC(=O)c1cc2c(ccn2C)n1CC(=O)N1CCCC(C)C1 (stereo unspecified) | 11 | 3 | 1 | 1 | 11 | 4 | nt
Cc1ccc(N(C(=O)c2csnn2)C(C(=O)NC2CCCCC2)c2cccnc2)c(C)c1 (stereo unspecified) | 5 | 8 | nt | 0 | 2 | 4 | nt
COc1ccc(N(C)S(=O)(=O)c2cccc(C(=O)N(C)Cc3ccc(C)o3)c2)cc1 | 5 | 0 | -9 | -3 | -1 | 0 | nt
COC(=O)Nc1ccc(N2CCOCC2)c(S(=O)(=O)N2CCOCC2)c1 | 6 | 4 | nt | -1 | 0 | 1 | nt
CCN(CC)CCNC(C(=O)Nc1cc(C(F)(F)F)ccc1Cl)c1ccccc1 (stereo unspecified) | -6 | 1 | -50 | -4 | -21 | 35* | 0
CCOC(=O)N1CCN(C2=Nc3cccc4cccc2c34)CC1 | 39* | 2 | 44 | ? | 39 | 49* | 30
Nc1cccc2c1C(=O)N(CC(=O)NC13CC4CC(CC(C4)C1)C3)C2=O | 32* | 13 | 64* | 0 | 32 | 37* | 29
COc1cccc(C(=O)Nc2cc(OC)ccc2NC(=O)c2ccco2)c1 | 2 | 6 | nt | 2 | -1 | 3 | nt
O=C(NC(c1ccc(F)cc1)c1ccc2ccccc2n1)C1CCN(Cc2ccc3ccccc3n2)CC1 (stereo unspecified) | nt | -19 | nt | nt | nt | nt | nt
O=C(Nc1sc2c(c1C(=O)O)CCC2)c1ccccc1 | 12 | 0 | -3 | 1 | 19 | 49* | 2
Cc1cc(Cl)c(C(=O)Nc2cccc(C(F)(F)F)c2)c(C)n1 | 4 | -3 | nt | -2 | 9 | -4 | nt
N#CC1=C(N)C2=CCCC[C@H]2[C@H](c2ccc(Br)cc2)C1(C#N)C#N | 40* | 7 | 19 | nt | 38 | 37* | 1
O=C(OCC(=O)N1CCN(C(=O)c2ccco2)CC1)c1sc2cc(F)ccc2c1Cl | 60* | -9 | 0 | 0 | 38 | 36* | -5
CCn1c(COc2ccccc2)nnc1SCC(=O)CC(=O)Nc1ccccc1OC | 0 | -11 | -17 | 0 | -5 | 35* | -6
COc1ccc2c(c1)O/C(=C\c1ccco1)C2=O | 7 | -13 | -21 | -5 | 10 | 0 | nt
CCCCn1c(N)c(S(=O)(=O)c2ccc(C)cc2)c2nc3ccccc3nc21 | 7 | 0 | -4 | 2 | 11 | 7 | nt
COc1ccc(Nc2ccc(N3C(=O)CC(C)C3=O)cc2[N+](=O)[O-])cn1 (stereo unspecified) | 42* | 5 | 13 | -12 | 42* | 38* | 13
Cc1ccc(S(=O)(=O)N2CCOCC2)cc1C(=O)N1C(=O)c2cccc(N)c2C1=O | 30* | 0 | 36 | -3 | 32 | 32* | 18
CC(CCC(C)C(C)(C)C)[C@@H]1CC[C@H]2C3C[C@H](OS(O)(=S)=S)[C@H]4C[C@H](OS(O)(=S)=S)[C@@H](OS(O)(=S)=S)C[C@]4(C)[C@H]3CC[C@]12C (stereo partly specified) (tested in a mixture with another compound) | nt | 36* | nt | nt | nt | 85* | 72*
CC1(C(=O)O)CCCN(C(=O)c2cccnc2Oc2ccccc2)C1 (stereo unspecified) | nt | 2 | nt | nt | nt | nt | nt

Screens from PubChem.
